Hits are enriched below; roughly 0.58% of the tested compounds scored in any of these assays.
CatB mix inh = cathepsin B inhibitors from pooled compounds, primary screen, biochemical, compound mixtures, AMC fluorescence. P07858. Purified cathepsin B, AMC dipeptide fluorescence. inhibition, %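 (ten-compound pools at 5 µM per compound and 50 µM total)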. 0.06% of 62,000 active. AID 488, 2006; in the data active means inhibition above about 22%, passing the limit was not always enough
CatB inh = human cathepsin B inhibitors, primary screen, biochemical, fluorogenic substrate; purified cathepsin B, fluorescence; AID 453, 2006; inhibition, %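 (tested at 10 µM)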; 0.1% of 63,000 active; in the data active means inhibition above about 21%
CatG inh = human cathepsin G inhibitors, primary screen, biochemical, pooled compound mixtures, AMC fluorescence. P08311. purified enzyme, AMC-tetrapeptide fluorescence. inhibition, % at 5 µM (by protocol). 0.2% of 62,000 active;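 active means inhibition above 20% in each of the two mixture wells holding the compound; inactive means inhibition of 20% or less in either well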
CatS inh = inhibitors of human cathepsin S, biochemical, compound mixtures; recombinant cathepsin S, AMC dipeptide fluorescence, pooled mixtures; inhibition, %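 (tested at 5 µM per compound within 10-compound mixtures)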; 0.06% of 62,000 active; AID 501, 2006; in the data active means inhibition above about 32%, passing the limit was not always enough
Target sequence (P25774 115-331 limits assumed): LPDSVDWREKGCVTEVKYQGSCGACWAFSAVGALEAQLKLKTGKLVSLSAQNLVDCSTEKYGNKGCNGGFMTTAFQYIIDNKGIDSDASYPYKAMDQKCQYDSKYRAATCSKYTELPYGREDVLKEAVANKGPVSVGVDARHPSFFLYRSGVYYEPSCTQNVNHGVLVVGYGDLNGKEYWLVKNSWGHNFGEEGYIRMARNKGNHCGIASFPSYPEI
CatL inh = inhibitors of human cathepsin L, biochemical. Procathepsin L (Homo sapiens), P07711. inhibition, %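 (tested at 10 µM)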. purified cathepsin L, fluorogenic substrate, fluorescence. 0.17% of 58,000 active; in the data active means inhibition above about 45%
C1s block = complement C1s protease inhibitors, primary screen, biochemical, 10-compound mixtures | mean inhibition % of two 10-compound mixtures (stronger effect = higher value), % at 5 µM (by protocol) | 0.16% of 62,000 active | AID 538, 2006 | Complement C1s subcomponent (Homo sapiens), P09871 | purified C1s, fluorogenic AMC substrate, pooled mixtures;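 active means inhibition above 20% in each of the two 10-compound mixture wells holding the compound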
Each line names hits and unclear results; the compound was inactive in the other large screens.

O=C1CN(C(=O)CN2CCCCC2)C(c2ccccc2)c2cc(Br)ccc2N1 (stereo not drawn)	none
CC1CN=C(NCc2ccncc2)S1 (stereo not drawn)	none
CN(C)C(=O)CSc1nnc([C@@H](N)Cc2ccccc2)o1	CatL inh 103.2
CN(CC1COc2ccccc2O1)c1nc(-c2cccnc2)nc2ccccc12 (stereo not drawn)	none
CC1CN=C(Nc2cccc3ccccc23)S1 (stereo not drawn)	C1s block 35.1
Cn1ncnc2c(=O)n(C)c(=O)nc1-2	CatB mix inh 79.6, CatB inh 83.0, CatS inh 70.3, CatL inh 85.4
